Screening results from PubChem.
Shiga inhibitor = Shiga toxin inhibition; Vero cells, Shiga toxin protein synthesis inhibition reporter; hit rate 9.2% among 290,000; inhibition, % at 38.7 µM; AID 2315; in the data active = inhibition mostly above about 28%, no sharp cut-off; inactive = mostly below about 43%; also: 0% is about no effect
LmPK inh = blocks Leishmania mexicana pyruvate kinase activity. Q27686. purified LmPK, Kinase-Glo ATP luminescence, 1 h. Potency, µM (highest dose often 57.5 µM), for inactives: at the highest dose activity change, negative = inhibition, usual class: inhibitors. hit rate 0.37% among 290,000; also: potency is read from the fitted curve at half-maximal effect; % is scaled to controls: 0 for no effect and ±100 for the full control effect
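qHTS format; LmPK 0.1 nM; substrates PEP 0.5 mM and ADP 0.1 mM. One-hour room-temperature incubation, then coupled luciferase luminescence; 0.5 nM enzyme wells mark activation.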
RE007 growth inh = less growth of the S. pombe RE007 Vpr strain | Potency, µM (top dose mostly 92.2 µM), without a hit: at the highest dose activity change, negative = less growth, most hits filed as inhibitors | hit rate 0.21% among 360,000 | S. pombe RE007 Vpr strain, BacTiter-Glo ATP luminescence, 24 h; active = well fitted falling curve with a large enough effect; inconclusive = small, poorly fitted or top-dose-only effect; inactive = no such curve, though single readings can be large or run the other way; also: potency is read from the fitted curve at half-maximal effect; % is scaled to controls: 0 for no effect and ±100 for the full control effect; nearly all actives have a fitted effect of over 50% in size
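Fission yeast strain RE007, carrying one chromosomally integrated HIV-1 vpr copy, was seeded at OD 0.01 in PMG+AL medium with 23 nL pinned compound. After 24 h at 30 °C and 99% humidity, viability was read by BacTiter-Glo luminescence.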
TbPYK inhibitor = inhibitors of Trypanosoma brucei pyruvate kinase; Q57TT1; TbPYK enzyme, Kinase-Glo Plus ATP luminescence, 45 min; Potency, µM (doses to about 76.8 µM), for inactives: at the top dose activity, negative = inhibition, usual class: inhibitors; hit rate 0.12% among 410,000; also: potency is read from the fitted curve at half-maximal effect; % is scaled to controls: 0 for no effect and ±100 for the full control effect; nearly all actives have a fitted effect of over 50% in size
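Luminescent Kinase-Glo Plus end-point after 45 min room-temperature reaction of T. brucei pyruvate kinase started with 130 uM ADP (final). Buffer TEA 50 mM pH 7.2 with KCl, MgCl2, BSA, Tween-20; titration-based qHTS with fitted concentration-effect curves.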
Cycloheximide cs = affects cycloheximide protein synthesis inhibition readout, counter-screen; hit rate 12% among 300,000; max response, %; AID 2314; cell reporter, cycloheximide protein synthesis inhibition counterscreen; in the data active = max response mostly above about 13%, no sharp cut-off; inactive = mostly below about 14%; also: read at 38.3 µM for the half of the compounds with a filed dose; 0% is about no effect
Giardia FBPA inh = Giardia lamblia aldolase inhibition; A8B2U2; purified Giardia FBPA; Potency, µM (highest dose often 59.6 µM), without a hit: at the top dose activity, negative = inhibition, usual class: inhibitors; hit rate 0.71% among 290,000; also: potency is read from the fitted curve at half-maximal effect; % is scaled to controls: 0 for no effect and ±100 for the full control effect; nearly all actives have a fitted effect of over 55% in size
Target sequence (A8B2U2 whole entry, looked up): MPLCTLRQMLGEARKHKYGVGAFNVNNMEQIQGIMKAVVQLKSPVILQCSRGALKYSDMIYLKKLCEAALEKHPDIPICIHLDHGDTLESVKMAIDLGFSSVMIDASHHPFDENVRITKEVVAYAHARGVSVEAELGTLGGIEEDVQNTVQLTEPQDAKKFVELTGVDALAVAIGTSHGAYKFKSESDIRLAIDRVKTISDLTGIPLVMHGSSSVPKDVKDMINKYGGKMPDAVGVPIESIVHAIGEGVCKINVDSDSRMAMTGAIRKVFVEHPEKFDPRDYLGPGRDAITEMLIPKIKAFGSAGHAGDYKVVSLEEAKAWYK
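40 nM FBPA preincubated 10 min at RT with compound (up to 57.5 uM final), then substrate plus GAPDH/TPI/NAD/arsenate coupling and diaphorase/resazurin added. Fluorescence read after 20 min at RT, 525/598 nm.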
* marks the source's active call; other numbers are inactive results; ? = inconclusive; . = no result shown; [ ] = remark or other dose. This is one part of a sample in which hits are shown more often than they occur. Unless noted, calls follow the shape of the dose curve; as a rule, active = well fitted curve in the direction sought with a large enough effect; inconclusive = small, poorly fitted or top-dose-only effect, or another doubt; inactive = no such curve, though single readings can be large; an effect the other way counts as inactive or inconclusive.

SMILES	Shiga inhibitor	LmPK inh	RE007 growth inh	TbPYK inhibitor	Cycloheximide cs	Giardia FBPA inh
CCC1C(=O)N=C(SCC(=O)NC2CCCCC2)NC1=O (configuration not stated)	9	2%	-3%	3%	7	1%
Cc1ccc(NC(=O)CN2C(=O)CC(c3ccc(C)c(C)c3)=Nc3ccccc32)cc1	.	.	.	0%	.	.
N#Cc1nc(-c2ccc(OCc3ccccc3Cl)cc2)oc1NCCCn1ccnc1	26*	-8%	.	.	15*	-7%
CC(C)COc1ccc(C(=O)Nc2ccc([N+](=O)[O-])cc2)cc1	51*	6%	1%	-16%	30*	3%
COc1ccc(CN(C)C(=O)c2cccc(C(=O)N(C)Cc3ccc(OC)cc3)c2)cc1	-5	0%	14%	0%	-4	7%
O=C(NC(=S)NCc1ccncc1)c1ccccc1	10	1%	-1%	-14%	-1	1%
NNc1nccc(Nc2ccccc2C(=O)O)n1	-5	-7%	-10%	-7%	7	?
N/C(Cc1ccc(Cl)cc1)=N\OC(=O)c1ccc2ccccc2c1	5	-4%	10%	-7%	9	7%
NCC1CCC(N)C(O[C@@H]2C(O)[C@H](O[C@H]3OC(CO)C(O)C(N)C3O)[C@@H](N)C[C@H]2N)O1 (some centres not stated)	.	.	.	1%	.	5%
CC(=O)O[C@H](C)OC(=O)[C@@H](C)c1ccc(-c2ccccc2)c(F)c1	.	.	.	-7%	.	.
Cc1cccc(NC(=O)c2cc3ccccc3o2)c1	95*	14µM*	-30%	-10%	50*	?
CNC(=O)N(O)C1N(/N=C/c2cc(Br)ccc2O)C(=S)SC1(C)C (configuration not stated)	36	4%	.	2%	15*	17%
O=C(COC(=O)c1cccs1)NC1CCCC1	68	1%	8%	-5%	20*	6%
CC1=CC(=O)C2=C(C)CC[C@H]3[C@H](C)C(=O)O[C@@H]3C12 (some centres not stated)	19	.	.	.	20	13%
CC1(C)CC(=O)C(N=Nc2ccc(Br)cc2)=C(O)C1	16	2%	32%	-1%	5	-3%
O=C(CSc1ccc(F)cc1)NC(=O)c1ccccc1	.	.	16%	5%	.	.
O=C1CCCc2cc(S(=O)(=O)NCC3CCC(C(=O)Nc4ccccc4F)CC3)ccc2N1 (configuration not stated)	.	.	.	-9%	.	.
CN(C)c1ccc(-c2nnc(SCC3CCCO3)n2C)cc1 (configuration not stated)	80*	-9%	3%	2%	44*	1%
Oc1[nH]c2ccc(Br)cc2c1N=Nc1ccc(F)cc1	45	1%	3%	2%	14	0%
Cc1ccccc1OCC(=O)Nc1ccc2c(c1)OCO2	157*	2%	8%	-11%	32*	4%
COc1cccc(-c2nn(Cc3ccccc3)cc2C(=O)O)c1	25	5%	-14%	0%	3	1%
O=C1C(=O)c2ccccc2C(O)=C1CC=C(Cl)Cl	.	.	?	2%	.	.
O=C(CCCN1C(=O)/C(=C/c2ccccc2Cl)SC1=S)Nc1cccnc1	42*	-9%	-19%	2%	29*	.
O=C(Nc1ccc2c(c1)OCO2)c1ccc(S(=O)(=O)N2CCCC2)cc1	13	0%	-23%	-14%	9	1%
N#CCSc1nnc(COc2ccc3ccccc3c2)o1	93*	0%	1%	-2%	67*	1%
SMILES	Shiga inhibitor	LmPK inh	RE007 growth inh	TbPYK inhibitor	Cycloheximide cs	Giardia FBPA inh
CC(=O)NCCc1nc2cc(NC(=O)c3ccccc3Cl)ccc2n1C	26	-5%	9%	2%	17*	-3%
CCc1ccc(NC(=O)c2cc(-c3ccc(F)cc3)on2)cc1	31	8%	-4%	1%	3	0%
CC(C)Cc1cc(C(=O)NCc2cccnc2)no1	13	10%	-4%	0%	25*	3%
O=C(Nc1ccccc1N1CCCC1)c1cc2ccccc2o1	97*	-6%	?	4%	52*	15%
CC(C)NC(=O)CCCc1ccccc1	58*	5%	11%	1%	27*	7%
Cc1ccc(C(=O)N(Cc2ccc(N(C)C)cc2)Cc2ccco2)cc1	.	.	.	-10%	.	.
Cc1ccc(N=Nc2c(O)n(CN3CCOCC3)c3ccccc23)cc1	106*	-3%	?	-15%	63*	-1%
Cc1cccc(C)c1OCc1nc2ccccc2[nH]1	0	3%	-25%	-3%	3	-10%
CCC(=O)NCCc1nc2cc(NC(=O)c3ccc(OC)cc3)ccc2n1C	52	-2%	-7%	0%	25*	0%
COc1ccc(-c2nc(NC(=O)c3ccco3)sc2C)cc1	.	.	?	-6%	.	.
O=C(NCCc1ccc2c(c1)OCCO2)c1ccc(F)cc1	55	-3%	11%	-4%	34*	-4%
N#Cc1ccccc1OCC(=O)NC(=O)NCc1ccco1	57*	-1%	-4%	2%	26*	0%
O=C(CN1CCN(Cc2ccc(F)cc2)C1=O)NCc1ccccc1	.	.	.	-6%	.	.
c1ccc(-c2cc(-c3ccc(N4CCOCC4)cc3)nc3ccccc23)cc1	-9	5%	3%	5%	14*	-5%
CN(C)c1cccc(C(=O)Nc2cccc(S(=O)(=O)NC3=NCCC3)c2)c1	70*	-1%	-2%	3%	33*	.
COc1ccc(C(=O)c2coc3ccc(O)c(CN4CCOCC4)c23)cc1	38*	7%	-1%	-3%	13*	0%
Cc1nn(Cc2ccccc2Cl)c(Cl)c1C(=O)NCCc1ccccc1	100*	1%	0%	6%	47*	2%
COc1ccc(N2CCN(C(=O)c3c(-c4c(F)cccc4Cl)noc3C)CC2)cc1	-10	9%	-3%	2%	-5	9%
O=C(CSc1cn(CC(=O)N2CCCCC2)c2ccccc12)NCc1ccc(F)cc1	.	.	.	-18%	.	.
CC(C)CC(=O)NC(=S)NCCc1ccccc1	57*	3%	?	1%	26*	-10%
CC(=O)c1c(C)nc(Nc2nc(C)c3cc(C)ccc3n2)nc1C	56*	8%	1%	-1%	18	2%
CCOc1ccc(C(=O)NCCN2CCCCC2)c(OCC)c1	12	0%	-18%	1%	-1	-3%
